# Screens deposited in PubChem BioAssay by National Center for Advancing Translational Sciences (NCATS).
# KDM5B inh – blocks human KDM5B histone demethylase activity; Potency, µM (highest dose often 57.7 µM), actives largely listed as inhibitors; KDM5B demethylase, FDH-coupled NADH fluorescence (FDH is formaldehyde dehydrogenase); 2.6% of 220,000 active; active = well fitted inhibition curve with a large enough effect; also: nearly all actives have a fitted effect of over 70% in size
# Target sequence (Q9UGL1 whole entry, looked up): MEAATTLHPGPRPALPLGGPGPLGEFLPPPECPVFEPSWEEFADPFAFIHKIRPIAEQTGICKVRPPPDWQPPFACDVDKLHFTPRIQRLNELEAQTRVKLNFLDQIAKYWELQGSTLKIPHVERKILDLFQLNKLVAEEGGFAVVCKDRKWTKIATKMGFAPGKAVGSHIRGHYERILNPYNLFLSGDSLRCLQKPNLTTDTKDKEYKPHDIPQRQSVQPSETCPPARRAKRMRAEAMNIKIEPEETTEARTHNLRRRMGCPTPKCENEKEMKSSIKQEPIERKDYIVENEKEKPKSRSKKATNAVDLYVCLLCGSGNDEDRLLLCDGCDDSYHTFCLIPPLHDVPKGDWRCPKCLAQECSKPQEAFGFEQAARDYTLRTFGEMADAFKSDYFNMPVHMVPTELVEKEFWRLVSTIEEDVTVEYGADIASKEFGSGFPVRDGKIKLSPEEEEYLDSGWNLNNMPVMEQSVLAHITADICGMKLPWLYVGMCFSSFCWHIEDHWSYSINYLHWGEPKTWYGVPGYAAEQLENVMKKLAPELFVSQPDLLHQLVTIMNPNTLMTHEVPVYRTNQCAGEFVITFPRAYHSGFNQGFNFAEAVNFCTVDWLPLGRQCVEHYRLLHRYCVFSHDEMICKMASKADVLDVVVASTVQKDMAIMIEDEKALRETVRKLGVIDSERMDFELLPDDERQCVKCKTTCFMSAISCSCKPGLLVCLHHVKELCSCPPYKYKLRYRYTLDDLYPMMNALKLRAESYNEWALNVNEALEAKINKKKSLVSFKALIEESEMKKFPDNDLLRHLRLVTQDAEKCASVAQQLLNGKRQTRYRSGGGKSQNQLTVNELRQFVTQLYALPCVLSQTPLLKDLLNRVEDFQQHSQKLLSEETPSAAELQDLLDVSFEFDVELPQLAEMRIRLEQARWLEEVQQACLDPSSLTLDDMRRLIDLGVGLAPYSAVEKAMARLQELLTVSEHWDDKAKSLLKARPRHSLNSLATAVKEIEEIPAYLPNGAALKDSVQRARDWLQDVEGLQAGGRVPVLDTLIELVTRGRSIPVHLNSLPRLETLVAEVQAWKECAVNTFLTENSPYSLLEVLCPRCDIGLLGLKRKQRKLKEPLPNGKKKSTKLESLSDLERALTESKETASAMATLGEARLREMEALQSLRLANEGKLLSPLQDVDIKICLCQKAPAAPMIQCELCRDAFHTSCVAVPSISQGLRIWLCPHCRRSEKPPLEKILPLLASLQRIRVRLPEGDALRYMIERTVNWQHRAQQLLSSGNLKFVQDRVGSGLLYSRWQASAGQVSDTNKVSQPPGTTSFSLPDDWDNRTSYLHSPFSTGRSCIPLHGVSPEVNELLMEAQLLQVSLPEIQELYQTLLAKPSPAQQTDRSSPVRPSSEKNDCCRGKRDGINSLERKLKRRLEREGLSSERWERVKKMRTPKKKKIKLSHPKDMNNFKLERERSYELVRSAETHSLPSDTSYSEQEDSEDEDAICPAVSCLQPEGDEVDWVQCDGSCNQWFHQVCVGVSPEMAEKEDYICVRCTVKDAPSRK
#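 Inhibition is measured as reduced NADH fluorescence generation from FDH coupling to formaldehyde release. Truncated KDM5BΔAP at 200 nM final acts on H3K4me3 peptide (12.5 µM in substrate mix) in pH 7.5 HEPES buffer with Tween-20, 30 min, room temperature.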
# Hits are given with their value; n = inactive; [ ] = remark or other dose. Many of the other results were omitted from the sample, so hits are more common in it than they were.
SMILES,KDM5B inh
O=C(c1cc(F)cc(F)c1)N1CCC(c2n[nH]c(=O)n2-c2ccccc2)CC1,n
Cc1cc(C(=O)Cn2nc(C(=O)O)c3ccccc3c2=O)c(C)[nH]1,n
O=C1CCc2cc(S(=O)(=O)N(Cc3ccccc3)c3ccccc3)cc3c2N1CCC3,n
COc1ccc(Cl)cc1C(=O)Nc1c(NCc2ccccc2)c2ccccc2oc1=O,n
Cc1cccc(N2C(=O)CSC23CCN(C(=O)C2CC2)CC3)c1,25.1µM
O=C1Nc2ccc(-c3ccc4c(c3)OCO4)cc2C(=O)N2CCN(C(=O)COc3ccccc3)C[C@H]12,28µM
Cc1noc(-c2ccn3c(CNC(=O)c4ccccc4Cl)nnc3c2)n1,28µM
O=C(NCCc1ccc(F)cc1)C1CC=CCC1 (centres undefined),n
C/C(=N\N=C(N)N)C1=CC(C)(C)CCC1,n
COc1ccc(C(=O)NCc2nnc3ccc(-c4ccc(Cl)cc4)nn23)c(C)c1,25µM
COc1ccc(C2CCCN2C(=O)c2nn(C)c(=O)c3ccccc23)cc1 (centres undefined),n
Cc1nc2c(-c3ccccc3)c(C)nn2c(C)c1CCC(=O)NCc1ccc(Cl)cc1,n
COc1cc(/C=N/O)c(Br)cc1O,n
CCCCOc1ccc(C(=O)N2CCN(CCc3ccncc3)CC2)cc1,n
O=C(c1ccc2c(c1)OCO2)N1CCn2c(nnc2-c2ccccc2)C1,n
O=C(NCCc1ccc(Cl)cc1)c1ccccn1,n
Cc1ccnc(NC(=O)C2CC(=O)N(c3n[nH]c4cccc(F)c34)C2)c1 (centres undefined),n
O=C(NC1CCN(c2cc(-c3cccs3)[nH]n2)C1)c1cccc(OC(F)(F)F)c1 (centres undefined),5µM
O=C(N[C@H]1C[C@H]2C(=O)Nc3ccccc3C(=O)N2C1)c1ccccc1,n
O=C(Cc1cccc(F)c1)N1CCC2(CC1)NC(=O)N(c1cccc(F)c1)N2,n
CCCNc1c(NC(=O)COc2ccc(C)cc2)c(=O)oc2ccccc12,n
COc1cccc(C(=O)N2CCCC3(C2)Nc2cccnc2NC3=NCc2ccccc2)c1 (centres undefined),28µM
CC(Nc1ccc([N+](=O)[O-])cn1)c1ccc(Cl)c(Cl)c1 (centres undefined),n
CCOc1c(Br)cc(C(=O)Nc2nnc(C3CC3)s2)cc1OC,n
CN(C)CC1(O)CCC2(CCN(C(=O)CCc3nc4ccccc4[nH]3)CC2)CC1,n
SMILES,KDM5B inh
Cc1ccc(-c2cc3c(=O)n(CCNC(=O)c4ccccc4F)ccn3n2)c(C)c1,n
COCCNC(=O)c1cc(C2CC2)nc2c1c(C1CCCN1)nn2C (centres undefined),79µM
CC(C)Oc1ccc(C(=O)NC2CCN(c3cnn(C)c(=O)c3)CC2)cc1,n
Cc1ccc(CNC(=O)N2CCCC(c3nn(C)c(=O)n3Cc3ccccc3)C2)cc1 (centres undefined),n
Cn1ccc(NC(=O)c2nn(Cc3ccccc3)c(=O)c3ccccc23)n1,n
COc1cc(/C=C(\C#N)c2nc3cc(C)c(C)cc3[nH]2)ccc1OCc1ccccc1,n
CCN1CCN(CCNC(=O)C2CCN(c3nnc(-n4c(C)ccc4C)s3)CC2)CC1,n
CC(=O)N1CCC(C(=O)NCc2ncc(-c3ccccc3)o2)CC1,n
COc1ccc(-c2cc3c(=O)n(CCNC(=O)c4c(F)cccc4Cl)ccn3n2)cc1,22µM
COc1ccc(CNC(=O)c2cc(-c3ccc(C)c(C)c3)n[nH]2)cc1,n
COc1ccc(-c2nc(C3CC3)nc3c2CCN(C(=O)c2ccc4c(c2)OCO4)CC3)cc1,n
O=C(c1ccsc1)N1CCCC2(C1)Nc1cccnc1NC2=NCc1ccccc1 (centres undefined),28µM
CCN1CCN(C(=O)c2ccc3c(c2)n(Cc2cccc(F)c2)c(=O)c2ccnn23)CC1,25µM
Cc1noc(-c2ccn3c(CNC(=O)c4cccc(Cl)c4)nnc3c2)n1,n
CCCn1cnc2c1CN(S(=O)(=O)c1cccc(C(F)(F)F)c1)[C@H](C(=O)OC)C2,32µM
Cc1cccc(-c2noc(CCCC(=O)NCc3ccco3)n2)c1,n
O=C1CCN(C(=O)CCc2nc3ccccc3[nH]2)CCCCCCN1,n
O=C(NC1CCCN(c2cc(N3CCCC3)ncn2)C1)c1ccccc1 (centres undefined),n
CC1(C(=O)NC2CCOCC2)CN(Cc2ccccc2)Cc2ccc(Nc3ccccc3)nc21 (centres undefined),28µM
CC(Sc1ncc(-c2ccc(F)cc2)o1)C(=O)N(C)Cc1ccccc1 (centres undefined),n
Cc1csc(NC(=O)c2nc3c(o2)CCN(Cc2ccccc2)CC3)n1,n
O=C(NCc1ccnc2[nH]ccc12)c1ccccc1,n
CC1=CCCC(C)(C)C1/C=C/C(C)=N\Nc1nc2ccccc2[nH]1 (centres undefined),n
COc1ccc(CNc2ncncc2-c2nc(-c3ccccc3)no2)cc1,n
CCOC(=O)COc1ccc(Br)cc1/C=C1\NC(=O)NC1=O,n
SMILES,KDM5B inh
COc1ccc(-c2ccc3nnc(CNC(=O)c4ccccc4Cl)n3n2)cc1,28µM
COc1ncccc1-c1cnc2[nH]cc(CC(=O)N3CCOCC3)c2c1,35.5µM
CCCNC(=O)CNC(=O)c1nn(-c2ccccc2)c(=O)c2ccccc12,n
CSCCC(NC(=O)c1ccc2ccccc2n1)C(=O)NC(C)C (centres undefined),n
CCOC(=O)c1oc2cc(OCc3cccc(OC)c3)ccc2c(=O)c1-c1ccc(OC)cc1,n
CN(Cc1cccc(C(F)(F)F)c1)C(=O)c1ccccc1Cl,n
Cc1ccc(CN2CCc3nc(C(=O)Nc4cccnc4)oc3CC2)cc1,n
O=C(Nc1ccc(-c2ccccc2)cc1)c1ccc(Cl)cc1Cl,n
CCc1nc2ccc(C(=O)Nc3ccccn3)cc2nc1CC,n
CCCS(=O)(=O)N1CCc2nc(N3CCc4ccccc4C3)[nH]c(=O)c2CC1,n
CCCNC(=O)CNC(=O)c1nn(C)c(=O)c2ccccc12,n
O=C(c1ccccc1)C1CCN(C(=O)/C=C/c2cccc(C(F)(F)F)c2)CC1,n
CC(NC(=O)c1ccc(-c2ccc(N3CCCCCC3)nc2)cc1)c1cccnc1 (centres undefined),n
Cc1ccc(-c2nn(CC(=O)Nc3ccc(F)cc3)c(=O)c3ccccc23)cc1,n
COc1ccc(-c2nc3cnccn3c2NCCC(=O)Nc2ccc(C)cc2C)cc1,25µM
Cc1cc(C)c2c(-n3cccc3)c(C(=O)NCCc3ccc(Cl)cc3)sc2n1,n
O=C(c1ccccc1)N1CCN(C(=O)c2nnn3c2COC(c2ccccc2)C3)CC1 (centres undefined),n
Nc1ccc2ncnc(N3CCCCC3)c2c1,28µM
COCCNc1nc2c(S(=O)(=O)c3ccc(C)c(C)c3)nnn2c2ccc(Cl)cc12,n
Cc1nc(CC(=O)Nc2cc(Cl)ccc2C)cs1,n
O=C(NCc1ccccc1F)c1ccc(-c2ccc(N3CCSCC3)nc2)cc1,18µM
O=C(CN1CCCc2cc(F)c(F)cc21)Nc1cccc2nsnc12,n
CCC(O)C1CCN(C(=O)c2cnn3cc(CN(CC)CC)cnc23)CC1 (centres undefined),n
Cc1ccc(OCCC(=O)Nc2cccc3cccnc23)cc1,n
Cc1ccc(S(=O)(=O)N2CCN(Cc3cc(=O)oc4cc(O)c(Cl)cc34)CC2)cc1,n
CCOc1ccccc1C(=O)N1CCC2(CC1)CN(c1ccncn1)CC2CO (centres undefined),n
